From PubChem BioAssay (NCATS)
Results filed as inconclusive are left out. Calls of active or inactive are those of the source. Unless noted, calls follow the shape of the dose curve; as a rule, active = well fitted curve in the direction sought with a large enough effect; inconclusive = small, poorly fitted or top-dose-only effect, or another doubt; inactive = no such curve, though single readings can be large; an effect the other way counts as inactive or inconclusive.

Tests used:
[1] = AP1 Signaling Pathway (AID 357; active = well fitted curve in either direction with a large enough effect, not every such curve was filed as active;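 also: ME-180 reporter cells stimulated with EGF at its EC50 level; % is scaled to controls: 0 for no effect and ±100 for the full control effect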)
Outline: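 Modulation of EGF-driven AP-1 transcription was assessed with a beta-lactamase reporter in ME-180 cells. Compound and EC50 EGF were co-incubated 5 hours at 37 °C before 2.5-hour CCF4 loading at room temperature and dual-emission reading.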

[2] = Stat Signaling Pathway (AID 446; active = well fitted curve in either direction with a large enough effect, not every such curve was filed as active;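 also: ME-180 cervical cancer cells given 40 pM IL-6 alongside compound; SIE-controlled beta-lactamase reporter measured as 460/530 nm FRET emission ratio; % is scaled to controls: 0 for no effect and ±100 for the full control effect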)
Outline: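 FRET read-out (405 nm excitation, 460/530 nm emission) of a beta-lactamase reporter under a STAT-inducible element in ME-180 cervical carcinoma cells. Cells with compound receive 40 pM IL-6 for 5 h. Values are normalised to AC90 stimulation and AC90 JAK-inhibitor controls.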

[3] = target: Glucocorticoid receptor (Homo sapiens) (UniProt P04150); assay: GR-GFP Redistribution (AID 450;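 active = compounds whose dose series gives a full or clear partial fitted curve of increased nuclear translocation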; also: potency is read from the fitted curve at half-maximal effect); conditions: U2OS GR-GFP nuclear translocation, laser cytometry, 2 h
[4] = qHTS Assay for Identification of Small Molecule Agonists for Hypoxia Response Element Signaling Pathway (AID 914; active = well fitted activation curve with a large enough effect in the signal ratio, with a control signal flat, not every such curve was filed as active; the % refers to the signal ratio; also: % of control where 0% means no effect); conditions: ME-180 (cervical carcinoma) HRE-bla reporter, beta-lactamase ratio, CoCl2, 17 h; activation: stronger effect = higher value
Outline: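 A beta-lactamase reporter under hypoxia response element control in ME-180 cells served as the system. Compound titrations plus EC50 CoCl2 ran 17 h at 37 degrees Celsius; AC50 values were fitted from %Activity.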

[5] = tested on: Zika virus NS2B-NS3 protease (linked construct); assay: Primary screen NINDS Rhodamine qHTS for Zika virus inhibitors (AID 1347160); also: % is scaled to controls: 0 for no effect and ±100 for the full control effect; nearly all actives have a fitted effect of over 55% in size
Outline: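 Rhodamine110-peptide cleavage (1.5 µM substrate) by 25 nM linked NS2B-NS3 enzyme at pH 8.0 (Tris, Tween 20), after 15 min RT preincubation with compounds; 15-min fluorescence change normalized to controls and Hill-fitted.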

[6] = OV-KATE Cancer Cell Toxicity qHTS against the NCATS CANVASS Library (AID 1347345); also: % is scaled to controls: 0 for no effect and ±100 for the full control effect
Outline: (§1)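 Bortezomib titration and single-dose wells served as plate controls. Test compounds, 11 points, acted on 1000 cells/well for 72 h at 37 degrees C; CellTiter-Glo luminescence quantified remaining viable cells.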

[7] = HPAF-II Cancer Cell Toxicity qHTS against the NCATS CANVASS Library (AID 1347346); also: series mostly up to about 38 µM; % is scaled to controls: 0 for no effect and ±100 for the full control effect; nearly all actives have a fitted effect of over 55% in size
Outline: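 First, HPAF-II cells are plated (1000 cells/well) and held 4 h at 37 degrees C. Next, compounds are pin-transferred as an 11-point series. After 72 h, CellTiter-Glo is added and luminescence measured.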

[8] = UWB1.289 Cancer Cell Toxicity qHTS against the NCATS CANVASS Library (AID 1347347); also: series mostly up to about 38 µM; % is scaled to controls: 0 for no effect and ±100 for the full control effect; nearly all actives have a fitted effect of over 60% in size
Outline: as §1

[9] = OV-SAHO Cancer Cell Toxicity qHTS against the NCATS CANVASS Library (AID 1347348); also: series mostly up to about 38 µM; % is scaled to controls: 0 for no effect and ±100 for the full control effect; nearly all actives have a fitted effect of over 55% in size
Outline: as §1

[10] = Panc-1005 Cancer Cell Toxicity qHTS against the NCATS CANVASS Library (AID 1347349); also: series mostly up to about 38 µM; % is scaled to controls: 0 for no effect and ±100 for the full control effect; nearly all actives have a fitted effect of over 60% in size
Outline: as §1

[11] = U-118MG Cancer Cell Toxicity qHTS against the NCATS CANVASS Library (AID 1347351); also: series mostly up to about 38 µM; % is scaled to controls: 0 for no effect and ±100 for the full control effect
Outline: as §1

[12] = COV-362 Cancer Cell Toxicity qHTS against the NCATS CANVASS Library (AID 1347352)
Outline: (§2)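 First, 1000 cells go into each well and rest for 4 hours. Next, an 11-point dilution range is pinned in. Plates then incubate 72 hours before CellTiter-Glo addition and luminescence reading.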

[13] = A2780 Cisplatin Sensitive Ovarian Cancer Cell Toxicity qHTS against the NCATS CANVASS Library (AID 1347353); also: nearly all actives have a fitted effect of over 60% in size
Outline: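 Cells are plated at 750 per well and rest for 4 hours. Compounds are added across eleven concentrations, and incubated 72 hours before ATP is quantified by luminescence.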

[14] = UWB1.289-WTBRCA1 Cancer Cell Toxicity qHTS against the NCATS CANVASS Library (AID 1347354)
Outline: as §2

[15] = HEK-293 Cancer Cell Toxicity qHTS against the NCATS CANVASS Library (AID 1347355); also: series mostly up to about 46 µM; % is scaled to controls: 0 for no effect and ±100 for the full control effect; nearly all actives have a fitted effect of over 65% in size
Outline: as §2

[16] = HPAF-II 24hr Apoptosis Induction qHTS against the NCATS CANVASS Library (AID 1347356); also: 0% is about no effect
Outline: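 Cells seeded at 500 per well, then compounds pin-transferred in an 11-point concentration series. After 24 hours at 37 degrees C, Caspase-Glo 3/7 was added and luminescence measured following 15 min at room temperature.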

[17] = HPAF-II 12hr Apoptosis Induction qHTS against the NCATS CANVASS Library (AID 1347358); also: 0% is about no effect
Outline: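 Cells plated at 500 per well are dosed with compound and incubated 12 hours at 37 degrees C. Caspase-Glo 3/7 reagent is added and, after 15 min at room temperature, luminescence proportional to caspase activity is measured.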

[18] = HEK293 24hr Apoptosis Induction qHTS against the NCATS CANVASS Library (AID 1347359); also: 0% is about no effect
Outline: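 Caspase-3/7 activation measured as luminescence from the DEVD-based Caspase-Glo reagent, 15 min at room temperature, following 24-hour compound treatment of HEK293 cells.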

[19] = HEK293 12hr Apoptosis Induction qHTS against the NCATS CANVASS Library (AID 1347361); also: 0% is about no effect
Outline: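 Apoptosis in HEK293 was scored as caspase-3/7 luminescence following 12 h treatment with a compound concentration series in qHTS format.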

[20] = tested on: NAD(P)H diaphorase (Clostridium kluyveri); assay: Diaphorse counterscreen qHTS: Assay Interference Panel against the NCATS CANVASS Library (AID 1347362); also: 0% is about no effect
Outline: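 Counterscreen for coupling-enzyme interference: resorufin fluorescence from resazurin/NADH turnover, read after 5 min at room temperature. Compounds were tested over an 11-point series after 15 min dark preincubation with diaphorase in PBS-Tween.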

[21] = target: Luciferin 4-monooxygenase (Photinus pyralis) (UniProt P08659); assay: Firefly luciferase counterscreen qHTS: Assay Interference Panel against the NCATS CANVASS Library (AID 1347363); also: series mostly up to about 57 µM; 0% is about no effect
Outline: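 Luminescence inhibition readout: compounds (11-point qHTS) sat 15 min at room temperature with substrate mix (0.013 mM luciferin and ATP), then firefly luciferase was added and signal read 5 min later.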

[22] = KB-8-5-11 Cancer Cell Toxicity qHTS against the NCATS CANVASS Library (AID 1347364); also: series mostly up to about 46 µM; % is scaled to controls: 0 for no effect and ±100 for the full control effect; nearly all actives have a fitted effect of over 75% in size
Outline: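 Terse: KB-8-5-11, 500 cells/well, 72 hr, 37C/5% CO2, 11-pt titration, CellTiter-Glo readout; confirmatory runs ± 1uM tariquidar in medium.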

[23] = KB-3-1 Cancer Cell Toxicity qHTS against the NCATS CANVASS Library (AID 1347366); also: series mostly up to about 46 µM; % is scaled to controls: 0 for no effect and ±100 for the full control effect; nearly all actives have a fitted effect of over 75% in size
Outline: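 Seed KB-3-1 cells at 500/well in DMEM with 10% FBS, add compounds, incubate 72 hr at 37C and 5% CO2, then add CellTiter-Glo and read luminescence after 10 minutes.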

[24] = qHTS for ATAD5 Agonist screened against the NCATS CANVASS Library (AID 1347367);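 also: luciferase reporter driven by ATAD5 which rises upon DNA damage; 0% is about no effect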
Outline: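 Step one plated reporter cells and let them acclimate 5hr. Step two pinned compounds with MMS as positive and 0.46% DMSO as negative control. After 16hr incubation, fluorescence viability then luminescence were read.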

[25] = G06 Cancer Cell Toxicity qHTS against the NCATS CANVASS Library (AID 1347368); also: series mostly up to about 46 µM; % is scaled to controls: 0 for no effect and ±100 for the full control effect; nearly all actives have a fitted effect of over 60% in size
Outline: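 Cells were plated at 500 per well, then compounds were added over an 11-point range. After 72 hr at 37C, CellTiterGlo was added and luminescence measured as ATP content.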

[26] = MCF7 Cancer Cell Toxicity qHTS against the NCATS CANVASS Library (AID 1347369)
Outline: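 Cytotoxicity is measured by ATP content: MCF7 cells at 500 per well receive an 11-point compound series and, after 72 hr at 37C, are lysed with CellTiterGlo for luminescence.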

[27] = qHTS for ATAD5 Antagonist screened against the NCATS CANVASS Library (AID 1347370);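 also: HEK293T cells carrying an ATAD5 luciferase reporter co-treated with 10 µM 5-fluorouridine; series mostly up to about 46 µM; % is scaled to controls: 0 for no effect and ±100 for the full control effect; nearly all actives have a fitted effect of over 65% in size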
Outline: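 Compounds (11-point) co-dosed with 10 µM 5-FUrd for 16 h at 37 °C onto HEK293T-ATAD5 luciferase reporter cells. Viability measured by CellTiter-Fluor fluorescence, then ATAD5 reporter signal by luminescence.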

[28] = J3T Cancer Cell Toxicity qHTS against the NCATS CANVASS Library (AID 1347371)
Outline: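 Luminescence from CellTiterGlo, reporting cellular ATP, serves as the viability measure after 72 hr compound treatment of J3T canine glioma cells seeded at 500 cells/well.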

[29] = target: Nuclear receptor subfamily 1 group I member 3 (Homo sapiens) (UniProt Q14994); assay: qHTS for Constitutive Androstane Receptor (CAR) Antagonist screened against the NCATS CANVASS Library (AID 1347372)
Outline: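 Antagonist mode: compound added alongside 50 nM CITCO to HepG2-hCAR-CYP2B6 reporter cells, 24hr at 37C. Viability by CellTiter-Fluor fluorescence, then CAR-driven luciferase by ONE-Glo luminescence.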

[30] = target: Nuclear receptor subfamily 1 group I member 3 (Homo sapiens) (UniProt Q14994); assay: qHTS for Constitutive Androstane Receptor (CAR) Agonist screened against the NCATS CANVASS Library (AID 1347373);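 also: every well also contained 1.5 µM PK11195 alongside the test compound; 0% is about no effect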
Outline: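 Cells were plated and allowed to attach for 4hr, then dosed with compound in an 11-point series alongside 1.5uM PK11195. After 24hr at 37C, viability was measured fluorometrically and CAR-driven CYP2B6 reporter luminescence was recorded.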

[31] = qHTS for Hypoxia signaling pathway (HIF-1) agonists against the NCATS CANVASS Library (AID 1347375); also: 0% is about no effect
Outline: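 Cells plated and rested 5 h, compounds pinned in DMSO across 11 concentrations, incubated 17 h at 37C, loaded with CCF4-AM for 2 h, fluorescence read at 460 and 530 nm, then CellTiter-Glo luminescence measured for viability and normalization.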

[32] = 10-beta competent E. coli microbial cell viability qHTS against the NCATS CANVASS Library (AID 1347376); also: series mostly up to about 46 µM; 0% is about no effect
Outline: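 Bacterial suspension diluted to 0.2 OD was dosed with compounds, 11-point series, then held overnight at 37C. BacTiter-Glo reagent was added, and after 20 min at room temperature ATP-dependent luminescence was measured.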

[33] = qHTS for H2AX Agonists against the NCATS CANVASS Library (AID 1347378);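 also: phospho-H2AX S139 level in CHO-K1 lysates by TR-FRET emission ratio; 0% is about no effect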
Outline: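 Following overnight seeding, CHO-K1 cells are incubated with a concentration series of compound for 3 hr at 37C (final DMSO 0.76%). Cells are then lysed, detection antibodies added, and emission ratio 665/620 nm recorded after 24 hr at room temperature.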

[34] = Inflammasome Signaling qHTS Counterscreen: IL-1-beta AlphaLISA counterscreen against the NCATS CANVASS Library (AID 1347381);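 also: cell-free check with purified IL-1β in medium and no THP-1 cells; series mostly up to about 57 µM; 0% is about no effect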
Outline: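 Purified IL-1-beta (4 pg/well) + compound, 11-pt conc. series; acceptor beads 6 ug/mL + biotin-Ab 0.6 nM final, 1 h RT; SA-donor 24 ug/ml final, 30 min dark RT; read ex 680/em 615.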

[35] = Cytotoxicity qHTS for assessment of Hepg2 cells membrane integrity screened against the NCATS CANVASS Library (AID 1347387)
Outline: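 Cells were seeded at 2000 per well and left overnight to attach. Compounds were pin-transferred to give 0.59 nM - 46 uM in an 11-point series and incubated 5 hr at 37C. CytoTox-ONE reagent was added and, after 10 min at room temperature, fluorescence (ex 560, em 590 nm) was read.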

[36] = qHTS assay for small molecule disruptors of mitochondrial membrane potential screened against the NCATS CANVASS Library (AID 1347389)
Outline: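 Mitochondrial depolarization in HepG2 cells is scored as a falling aggregate-to-monomer fluorescence ratio after 1 hr compound exposure and 30 min staining with Mito-MPS dye at 37C, each compound tested as an 11-point titration.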

[37] = Secretion counterscreen for inhibitors of the SERCaMP assay screened against the NCATS CANVASS Library (AID 1347390)
Outline: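 Counterscreen identifying compounds that disrupt secretion, using SH-SY5Y cells with a constitutively secreted Gaussia luciferase reporter. A 20 h compound exposure (top 77 uM) precedes luminescent detection with coelenterazine.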

[38] = qHTS for activators of Nrf2/ARE signaling pathway screened against the NCATS CANVASS Library (AID 1347391); also: 0% is about no effect; nearly all actives have a fitted effect of over 60% in size
Outline: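 Beta-lactamase reporter signal, read as 460 and 530 nm emission under 405 nm excitation after 2 h CCF4 loading, reflected ARE activation in HepG2 cells treated 16 h with an 11-point series.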

[39] = qHTS for activators of dead-cell proteases activity screened against the NCATS CANVASS Library (AID 1347392);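 also: luminescence from protease leaking out of membrane-damaged cells cleaving impermeant substrate; 0% is about no effect; rising signal means more cytotoxicity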
Outline: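 Luminescent dead-cell protease readout (AAF-aminoluciferin, 15 min, room temperature) after 5 h compound treatment of HepG2 cells (2000/well, pre-attached 18 h). Eleven concentrations.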

[40] = qHTS for inhibitors of ER calcium dysfunction: SERCaMP assay screened against the NCATS CANVASS Library (AID 1347393);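 also: series mostly up to about 77 µM; % is scaled to controls: 0 for no effect and ±100 for the full control effect; lower secreted reporter signal means inhibitor of ER calcium depletion; nearly all actives have a fitted effect of over 40% in size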
Outline: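 Thapsigargin-induced ER calcium depletion drives GLuc-SERCaMP secretion from SH-SY5Y cells; compounds given 16 h beforehand were scored by lowered coelenterazine luminescence after 4 h challenge.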

[41] = qHTS for inhibitors of Wild type Zika virus screened against the NCATS CANVASS Library (AID 1347396)
Outline: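 Luminescent CellTiter Glo read-out of virus-induced cytotoxicity, 72 h post-infection, in Vero 766 cells. Compounds were tested at 11 concentrations; uninfected, vehicle-treated wells defined 100% inhibition.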

[42] = qHTS for inhibitors of Rabies Virus screened against the NCATS CANVASS Library (AID 1347402; calls by dose curve; also: series mostly up to about 46 µM; 0% is about no effect)

Nuclear receptor subfamily 1 group I member 3 (Homo sapiens), sequence (Q14994 whole entry, looked up): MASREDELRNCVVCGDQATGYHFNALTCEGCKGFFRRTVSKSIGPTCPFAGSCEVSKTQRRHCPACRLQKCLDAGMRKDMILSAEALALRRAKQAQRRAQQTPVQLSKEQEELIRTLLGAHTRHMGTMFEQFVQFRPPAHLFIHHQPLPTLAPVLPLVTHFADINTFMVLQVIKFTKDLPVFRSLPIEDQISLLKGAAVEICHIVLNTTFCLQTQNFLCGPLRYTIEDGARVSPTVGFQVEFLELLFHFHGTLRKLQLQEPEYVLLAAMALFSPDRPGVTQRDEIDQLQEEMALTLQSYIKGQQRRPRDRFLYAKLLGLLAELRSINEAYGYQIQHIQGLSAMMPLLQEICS
Luciferin 4-monooxygenase (Photinus pyralis), sequence (P08659 whole entry, looked up): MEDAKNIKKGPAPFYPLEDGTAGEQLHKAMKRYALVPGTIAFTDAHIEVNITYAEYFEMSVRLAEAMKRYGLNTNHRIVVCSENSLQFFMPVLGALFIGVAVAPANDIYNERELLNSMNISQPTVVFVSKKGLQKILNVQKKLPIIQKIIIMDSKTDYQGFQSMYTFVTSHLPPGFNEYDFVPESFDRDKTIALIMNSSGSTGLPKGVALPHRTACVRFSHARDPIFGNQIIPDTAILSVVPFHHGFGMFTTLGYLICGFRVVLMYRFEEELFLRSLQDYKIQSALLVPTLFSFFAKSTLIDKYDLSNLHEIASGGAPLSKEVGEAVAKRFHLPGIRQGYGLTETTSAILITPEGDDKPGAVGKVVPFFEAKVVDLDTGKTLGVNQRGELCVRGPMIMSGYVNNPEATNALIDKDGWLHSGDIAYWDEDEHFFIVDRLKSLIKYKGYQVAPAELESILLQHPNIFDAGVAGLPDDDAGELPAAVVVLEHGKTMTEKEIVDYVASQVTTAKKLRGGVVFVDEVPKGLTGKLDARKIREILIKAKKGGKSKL
Glucocorticoid receptor (Homo sapiens), sequence (P04150 whole entry, looked up): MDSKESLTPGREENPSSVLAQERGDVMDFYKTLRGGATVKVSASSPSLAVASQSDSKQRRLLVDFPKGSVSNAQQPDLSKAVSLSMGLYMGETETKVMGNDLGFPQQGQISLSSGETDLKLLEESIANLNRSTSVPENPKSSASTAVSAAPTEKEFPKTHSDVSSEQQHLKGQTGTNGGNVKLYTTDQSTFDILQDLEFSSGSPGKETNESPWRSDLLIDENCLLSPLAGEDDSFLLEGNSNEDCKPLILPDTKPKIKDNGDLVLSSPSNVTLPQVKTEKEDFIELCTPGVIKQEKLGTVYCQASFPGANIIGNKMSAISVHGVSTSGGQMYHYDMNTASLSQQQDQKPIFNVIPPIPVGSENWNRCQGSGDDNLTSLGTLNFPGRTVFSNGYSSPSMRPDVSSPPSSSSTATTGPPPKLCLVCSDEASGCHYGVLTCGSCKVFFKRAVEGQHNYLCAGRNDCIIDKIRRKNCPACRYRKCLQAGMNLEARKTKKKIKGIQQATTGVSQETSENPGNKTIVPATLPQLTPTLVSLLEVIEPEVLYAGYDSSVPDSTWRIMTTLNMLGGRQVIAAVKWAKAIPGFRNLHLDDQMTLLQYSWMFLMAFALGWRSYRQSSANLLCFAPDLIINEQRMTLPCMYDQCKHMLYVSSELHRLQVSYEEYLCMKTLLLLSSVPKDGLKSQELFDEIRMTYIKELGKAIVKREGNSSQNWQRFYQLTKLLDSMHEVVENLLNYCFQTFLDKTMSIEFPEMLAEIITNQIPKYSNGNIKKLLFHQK

CNCCc1c[nH]c2ccccc12
inactive: outcome [1] | outcome [2] | Potency [3] > 20.6 µM | activation [4] -14% | Potency [5] | Potency [6] | Potency [7] | Potency [8] | Potency [9] | Potency [10] | Potency [11] | Potency [12] | Potency [13] | Potency [14] | Potency [15] | outcome [16] | outcome [17] | Potency [18] | Potency [19] | outcome [20] | outcome [21] | Potency [22] | Potency [23] | Potency [24] | Potency [25] | Potency [26] | Potency [27] | Potency [28] | Potency [29] | outcome [30] | Potency [31] | outcome [32] | Potency [33] | outcome [34] | outcome [35] | Potency [36] | Potency [37] | Potency [38] | Potency [39] | Potency [40] | Potency [41] | outcome [42]
